Compounds with a hit are over-represented: about 21% of the library has one in this group of screens.
D3 ag: qHTS of D3 Dopamine Receptor Agonist: qHTS | D(3) dopamine receptor (Homo sapiens), P35462 | D3R DiscoveRx beta-arrestin cells, luminescence, 90 min | max activation, % | actives 0.58% (n = 410,000) | AID 652048, 2013; in the data active = max activation above about 30%
Target sequence (P35462 whole entry, looked up): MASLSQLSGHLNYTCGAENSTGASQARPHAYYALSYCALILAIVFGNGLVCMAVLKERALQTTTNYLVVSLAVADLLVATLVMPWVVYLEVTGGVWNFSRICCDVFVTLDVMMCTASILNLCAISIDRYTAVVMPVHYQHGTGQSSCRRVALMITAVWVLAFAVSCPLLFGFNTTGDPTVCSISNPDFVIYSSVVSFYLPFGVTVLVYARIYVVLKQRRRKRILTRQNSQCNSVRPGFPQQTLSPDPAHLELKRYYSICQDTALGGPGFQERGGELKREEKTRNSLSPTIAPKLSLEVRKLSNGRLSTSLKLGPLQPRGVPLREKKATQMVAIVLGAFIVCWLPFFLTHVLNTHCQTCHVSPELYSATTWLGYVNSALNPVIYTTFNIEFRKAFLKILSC
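Cells at 1500/well, incubated overnight, then treated with pinned compounds (dopamine as control) for 90 min at 37 degrees C. DiscoveRx reagent added for 30 - 60 minutes at room temperature; luminescence read.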
ClpP mod: qHTS Assay for Activators of ClpP; purified B. subtilis ClpP, FRET peptide cleavage, 20 min; actives 1.9% (n = 340,000); ATP-dependent Clp protease proteolytic subunit (Bacillus subtilis (strain 168)), P80244; Potency, µM (series often up to 57.5 µM); active = well fitted falling curve with a large enough effect; inconclusive = small, poorly fitted or top-dose-only effect; inactive = no such curve, though single readings can be large or run the other way; also: the source files actives as falling curves though it sought activators and does not explain the sign; nearly all actives have a fitted effect of over 65% in size
Target sequence (P80244 whole entry, looked up): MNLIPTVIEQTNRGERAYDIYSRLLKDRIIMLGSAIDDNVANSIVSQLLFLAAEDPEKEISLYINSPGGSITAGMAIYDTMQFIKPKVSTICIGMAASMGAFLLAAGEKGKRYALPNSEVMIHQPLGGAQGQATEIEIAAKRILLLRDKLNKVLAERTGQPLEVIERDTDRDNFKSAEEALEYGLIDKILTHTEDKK
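FRET quenching reversal measured ClpP activation: 10 microg/mL B. subtilis ClpP at pH 8 with the FRET-FV decapeptide, read at 430 nm after 320 nm excitation. The 20-min minus 0-min signal was scaled between DMSO/no-enzyme wells and ADEP (5.8 microM final).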
IL1B secr inh: qHTS for Inhibitors of Inflammasome Signaling: IL-1-beta AlphaLISA Primary Screen | THP-1 LPS/ATP IL-1B secretion, AlphaLISA, 16 h; stronger effect = lower value | activity change, % at 57.5 µM | actives 4.7% (n = 360,000); in the data active = activity change below about -50%; inconclusive = mostly about -30% to -49%
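Secreted IL-1B measured by AlphaLISA bead assay after 16 h compound exposure of THP-1 cells; compounds (final up to 57.5 uM) added 1 h before LPS (250 ng/mL) and ATP (1.25 mM) stimulation; lower signal means less secretion.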
DRD3 antagonist: qHTS of D3 Dopamine Receptor Antagonist: qHTS | max response, negative = inhibition, % | actives 2.5% (n = 360,000) | D3R cells, DiscoveRx beta-arrestin luminescence, antagonist mode; stronger effect = lower value; in the data active = max response below about -50%; inconclusive = no clear call, values can overlap the other calls
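Cells expressing the human receptor were seeded at 1500 cells/well, incubated overnight at 37 degrees C in 5% CO2, then exposed to library compounds with dopamine controls for 90 minutes at 37 degrees C before luminescent detection.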
DT40 TDP1 CPT: qHTS for Inhibitors of human tyrosyl-DNA phosphodiesterase 1 (TDP1): qHTS in cells in presence of CPT. chicken DT40 Tdp1-/-;hTDP1 cells + 20 nM CPT, ATP luminescence, 48 h. Potency, µM (top dose mostly 46.2 µM), actives largely listed as inhibitors. actives 12% (n = 420,000); also: nearly all actives have a fitted effect of over 55% in size
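Chicken DT40 Tdp1-/- cells complemented with human TDP1, 400 cells/well, exposed to compounds plus 20 nM camptothecin for at least 48 h at 37 C; viability read as ATP content by CellTiter-Glo luminescence.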
TDP1 cell noCPT: qHTS for Inhibitors of human tyrosyl-DNA phosphodiesterase 1 (TDP1): qHTS in cells in absence of CPT. DT40 Tdp1-/- hTDP1 cells, no CPT, ATP luminescence, 48 h. Potency, µM (highest dose often 46.2 µM), hits mostly inhibitors. actives 15% (n = 420,000). AID 686978, 2013; also: nearly all actives have a fitted effect of over 55% in size
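DT40 Tdp1-/-;hTDP1 cells, no CPT (DMSO vehicle only), 400 cells/well; compounds pin-transferred; ≥48 hr, 37 °C; CellTiter-Glo 30 min RT dark, luminescence read.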
A number is an active result; 0 = inactive; ? = inconclusive; - = no result given; ! = not confirmed by another sample; [ ] = remark or other dose. Unless noted, calls follow the shape of the dose curve; as a rule, active = well fitted inhibition curve with a large enough effect; inconclusive = small, poorly fitted or top-dose-only effect; inactive = flat fitted curve, though single readings scatter.

SMILES	D3 ag	ClpP mod	IL1B secr inh	DRD3 antagonist	DT40 TDP1 CPT	TDP1 cell noCPT
Cc1ccc(C)c(C(C)NC(=S)NC2CCCCC2)c1 (configuration not stated)	0	0	0	0	25.9µM	?
COc1ccc(-c2noc(-c3ccc(NCCc4ccccc4)c([N+](=O)[O-])c3)n2)cc1	0	0	-	-	0	0
CCc1ccc(NC(=O)CN(C(=O)N2CCN(CC)CC2)S(=O)(=O)c2ccc(C)cc2)cc1	0	0	-55	0	0	0
O=C(NCc1ccc(F)cc1)c1ccc(Nc2nc3ccccc3n3nnnc23)cc1	0	0	-	-	21µM	15µM
COc1ccc(-c2nn(-c3ccccc3)cc2/C=N/NC(=O)c2ccc(Br)o2)cc1	0	32µM	0	0	21µM	21µM
CCCCCC(=O)N1CCN(CCN=CC2=C(O)CC(c3cccs3)CC2=O)CC1 (configuration not stated)	0	32µM!	0	0	0	0
CCN(CC)S(=O)(=O)c1ccc(N)cc1	0	0	0	0	0	0
CCN(CC)C(=O)c1cccc(-c2csc(C(NC(C)=O)c3ccc(F)c(F)c3)n2)c1 (configuration not stated)	0	0	0	0	?	?
O=C(NCCCN1CCOCC1)c1ccc2c(=O)n(-c3ccc(F)c(Cl)c3)c(=S)[nH]c2c1	0	-	0	0	0	?
CCOC(=O)C1=CCN(S(=O)(=O)c2ccccc2Cl)C1c1ccc(Cl)c(Cl)c1 (configuration not stated)	0	0	0	0	?	?
CCn1ccnc1CN1CCc2c([nH]c3ccccc23)C1C(C)(C)C (configuration not stated)	0	-	-84.4	0	?	?
CC1CCN(c2ccc(N3C(=O)C4CCCCC4C3=O)cc2[N+](=O)[O-])CC1 (configuration not stated)	0	0	0	0	0	0
CC(=O)OCC(=O)[C@@]1(O)CC[C@H]2[C@@H]3CCC4=CC(=O)C=C[C@]4(C)[C@@]3(Cl)[C@@H](Cl)C[C@@]21C	0	0	?	0	0	0
c1ccc(N2CCN(c3ncnc4sc5c(c34)CCC5)CC2)cc1	0	0	0	0	21µM	21µM
CCCNC(=O)C1CCN(Cc2cc3ccccc3n2Cc2ccccc2)CC1	0	0	-	-	?	18.4µM
CN1CCCC(C(=O)Nc2cccc(Cl)c2)CC1 (configuration not stated)	0	0	0	0	0	0
CCOc1ccc(-n2c(SCC(=O)Nc3ccccc3OC)nc3c(oc4ccccc43)c2=O)cc1	0	0	-	-	?	?
NC(=O)CC(NC(=O)c1cccc(Br)c1)c1ccc(N2CCN(c3ccc(F)cc3)CC2)c([N+](=O)[O-])c1 (configuration not stated)	0	0	0	0	23.1µM	13µM
Cc1cc(C)c(S(=O)(=O)N2CCCCC2)cc1N(C)S(=O)(=O)c1ccc(Cl)cc1	0	0	?	0	23.1µM	16.4µM
CCc1ccc(NC(=O)CCNS(=O)(=O)c2cccc3nonc23)cc1	0	0	0	-63.3	?	0
CNc1nc(-c2c(C)noc2C)nc2ccccc12	-	-	-	-	0	0
COc1cccc(NC(=O)CN(C)C(=O)c2cn(-c3ccccc3)nc2-c2cccs2)c1	0	-	-53	0	?	?
Cc1ccc(S(=O)(=O)N2C[C@@H]3[C@H]4CC[C@H](C4)[C@@H]3[C@@H](C)[C@@H]2c2cccn2Cc2ccccc2)cc1	0	0	0	?	0	?
CCCCCCNC(=O)c1cn(CC)c2cc(N3CCN(C)CC3)c(F)cc2c1=O	0	0	-55	0	21µM	26µM
C=CCCc1ccc(C#N)c(SCc2c(C(=O)OCC)c3cc(OC(C)=O)c(Br)cc3n2C)n1	0	0	0	0	21µM	29µM
SMILES	D3 ag	ClpP mod	IL1B secr inh	DRD3 antagonist	DT40 TDP1 CPT	TDP1 cell noCPT
CCOc1ccc(S(=O)(=O)NCCC(=O)Nc2cccc(C(=O)OC)c2)cc1	0	0	-74	0	0	0
C=CCNCCCOc1ccc(Cl)cc1Br	0	0	?	-67.1	?	?
Cc1cccc(C(=O)NCCNC(=O)c2cccc(C)c2)c1	0	-	0	0	0	29µM
COc1ccc2[nH]c3c(c2c1)CCN1C(=O)C(CC(=O)NCC24CC5CC(CC(C5)C2)C4)C[C@H](C(=O)N2CCOCC2)[C@@]31C (some centres not stated)	0	0	?	0	?	?
Cc1ccc(CN2CCc3nnc(C(NS(C)(=O)=O)C(C)C)n3CC2)cc1C (configuration not stated)	-	-	-	-	0	0
Cc1cc(C)c2[nH]c(C)c(CN3CCCCCC3)c(=O)c2c1	0	0	0	0	0	0
CC(=O)N1CCc2cc(S(=O)(=O)N3c4ccccc4CC3C)ccc21 (configuration not stated)	0	0	0	-51	12µM	13µM
COc1ccccc1NC(=S)NNC(=O)c1nn(C)c(C)c1Cl	0	0	0	-68.8	0	0
COc1ccc(-c2nc(NC(=O)c3cc(C(C)(C)C)nn3C)sc2C)cc1	40	?	0	0	?	21µM
C=C1CCC(=O)C(C)CCC2C1CC2(C)C (configuration not stated)	-	-	-	-	0	0
O=C(c1cccs1)N1C[C@@H](n2cc(-c3ccc(F)cc3)nn2)[C@H](O)C[C@@H]1c1ccc(Cl)cc1	0	0	0	0	13µM	23.1µM
O=C(Cc1ccc(NC2=NC3CS(=O)(=O)CC3S2)cc1)NCCc1ccccc1 (configuration not stated)	0	0	0	0	0	0
O=C(NCCc1c[nH]c2ccccc12)c1ccc(F)cc1F	0	-	0	0	?	?
C#CCOCCOCCOCCNc1nc(N2CCN(C(=O)C([C@@H](C)CC)n3cc(C(N)COC(=O)C(F)(F)F)nn3)CC2)nc(N2CCN(C(=O)C([C@@H](C)CC)n3cc(C(N)CC(C)C)nn3)CC2)n1 (some centres not stated)	0	0	0	0	0	0
COC(=O)c1ccccc1NC(=O)CN1C(=O)COc2ccccc21	0	0	-	-	-	-
CC(=O)c1ccc(NC(=O)c2nc(-c3ccccc3)n(-c3ccccc3)n2)cc1	0	0	-	-	?	21µM
COc1ccc(S(=O)(=O)NCC2CCC(C(=O)O)CC2)cc1 (configuration not stated)	0	0	0	0	0	0
CC(C)(C)NC(=O)C(C1CC1)n1c(-c2ccccc2)nc2ccccc21 (configuration not stated)	0	0	0	0	10µM	8.2µM
O=[N+]([O-])c1ccc2[nH]nc(-c3ccccc3)c2c1	0	0	0	0	?	0
CCOc1c2ccc(C(=O)NCC34CC5CC(CC(C5)C3)C4)cc2nn1CC	0	0	?	0	29.1µM	16.4µM
COc1ccc(C(=O)Nc2ccc(N3CCN(C(=O)c4ccccc4)CC3)cc2)cc1[N+](=O)[O-]	0	0	?	0	15µM	?
COc1ccc(NC(=O)C(Cc2c[nH]c3ccccc23)NC(=O)OC(C)(C)C)cc1 (configuration not stated)	0	0	-	-	?	0
CCc1ccc(NC(=O)C(=O)NCCc2sc3nc(-c4ccc(OC)cc4)nn3c2C)cc1	0	0	-	-	0	0
Cc1ccc(S(=O)(=O)N2CCC(C(=O)Nc3ccccc3N3CCCCC3)CC2)cc1C	0	0	0	0	18µM	?

High-throughput results (PubChem)
